Laboratory results: PubChem BioAssay

Columns and labels:
[1] = target: Tumor necrosis factor receptor superfamily member 10B (Homo sapiens) (UniProt O14763); test: caspase-8 TRAIL sensitization, hit retest, confirmation, cell-based, NB7+caspase-8, with/without TRAIL, luminescence panel (AID 651596); conditions: NB7 neuroblastoma + caspase-8, TRAIL sensitization, luminescence viability, with TRAIL, mean of runs, at 10 µM, stronger effect = higher value
[2] = as above; conditions: NB7 neuroblastoma + caspase-8, without TRAIL, luminescence viability, without TRAIL, mean of runs, at 10 µM

Sequence of Tumor necrosis factor receptor superfamily member 10B (Homo sapiens) (O14763 whole entry, looked up): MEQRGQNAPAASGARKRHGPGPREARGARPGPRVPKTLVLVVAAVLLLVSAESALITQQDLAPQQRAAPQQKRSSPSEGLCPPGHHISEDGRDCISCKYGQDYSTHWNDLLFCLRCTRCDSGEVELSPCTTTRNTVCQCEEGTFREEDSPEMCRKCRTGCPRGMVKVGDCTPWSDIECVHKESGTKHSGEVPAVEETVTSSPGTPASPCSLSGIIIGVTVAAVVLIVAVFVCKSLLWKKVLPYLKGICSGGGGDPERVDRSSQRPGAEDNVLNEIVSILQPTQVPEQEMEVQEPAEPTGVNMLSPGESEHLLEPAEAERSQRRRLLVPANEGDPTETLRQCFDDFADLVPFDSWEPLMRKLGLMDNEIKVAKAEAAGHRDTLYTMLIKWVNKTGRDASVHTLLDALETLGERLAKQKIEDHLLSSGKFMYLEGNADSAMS

Row | Structure (SMILES) | activity [1] | activity [2]
1 | CCN(CC)c1ccc(C(=O)OCc2cc(=O)oc3cc(O)ccc23)cc1 | 83.8% | 96%
2 | CCOc1ccc(-c2ccc(SCC)nn2)cc1 | 75.4% | 71.5%
3 | COC(=O)c1c(-c2ccccc2)csc1NC1=NS(=O)(=O)c2ccccc21 | 74.7% | 73.3%
4 | O=S1(=O)N=C(Nc2nc3c(s2)CCCC3)c2ccccc21 | 75.7% | 81.4%
5 | COc1ccc(OC)c(NC(=O)c2cc(-c3cc(Cl)ccc3O)n[nH]2)c1 | 33.7% | 34.1%
6 | O=C(OCn1ncc(Cl)c(Cl)c1=O)c1cccc(C(F)(F)F)c1 | 99.2% | 99.3%
7 | Clc1nc2ccccc2cc1/C=N/Nc1nc2ccccc2[nH]1 | 86.2% | 81.5%
8 | CCC(C(=O)O/N=C(\N)c1ccc(C)cc1)c1ccccc1 (centres undefined) | 65.2% | 77.5%
9 | COc1cccc(C(=O)Cn2c(=N)n(C)c3ccccc32)c1 | 65.8% | 66.2%
10 | Cc1ccc(C(=O)Nc2ccc(C)c(S(=O)(=O)N(C)C)c2)s1 | 52.5% | 66.5%
11 | O=C(CSc1nnc(-c2ccc(O)cc2)o1)Nc1cccc(O)c1 | 50.6% | 55.7%
12 | COc1ccc(/C=C/C(=O)NC(=S)Nc2ccccn2)cc1 | 29% | 37.3%
13 | COc1cccc2oc3ccc(C#Cc4ccccn4)cc3c(=O)c12 | 71.8% | 87.5%
14 | CC1C(=O)NN=C1C(=O)N/N=C\C(Br)=C\c1ccccc1 (centres undefined) | 80.2% | 73.8%
15 | COc1ccc(OCC(=O)N/N=C(\C)c2cc3ccccc3o2)cc1 | 62.8% | 70.2%
16 | CN(C)c1ccc(/C=N/NC(=O)c2ccco2)cc1 | 50.2% | 31.4%
17 | COc1cccc(-c2noc(-c3ccc4c(c3)OCO4)n2)c1 | 65.7% | 62.5%
18 | COc1cccc(NC(=O)c2cc3ccccc3o/c2=N\O)c1 | 65% | 64.6%
19 | CCc1cc2c(COC(=O)c3cc(S(=O)(=O)N4CCOCC4)ccc3F)cc(=O)oc2cc1O | 77.3% | 82.5%
20 | COc1ccc(NC(=O)c2ccccn2)cc1 | 75% | 69.8%
21 | O=C(CSc1nnc(-c2ccc(Br)cc2)o1)Nc1cccc(C(=O)O)c1 | 60.1% | 68.1%
22 | Cc1ccc2oc(-c3ccccc3)c(C(=O)O)c(=O)c2c1 | 29.9% | 39.2%
23 | O=C(Nc1ccc(NC(=O)C2CC2)cc1)c1ccco1 | 44% | 39.1%
24 | O=C(N/N=C/c1ccc2ncccc2c1)c1ccco1 | 75.7% | 70.7%
25 | Cc1ccc(/C(N)=N/OC(=O)c2ccc(C)cc2Cl)cc1 | 97.3% | 96.4%
26 | COc1ccc2nc(Nc3ccccc3OC)sc2c1 | 68.3% | 59.2%

Row | Structure (SMILES) | activity [1] | activity [2]
27 | O=C(CCl)N(Cc1ccccc1)c1ccccc1 | 99% | 98.9%
28 | CCCC(=O)Nc1ccc(-c2csc(N/N=C\c3ccncc3)n2)cc1 | 61.5% | 65.6%
29 | COc1cccc(C(=O)/C=C2\Sc3ccccc3N2C)c1 | 56.7% | 29.4%
30 | COC(=O)c1c(NC(=O)COc2ccc(Cl)cc2)sc2c1CC(C)(C)NC2(C)C | 81.2% | 93.9%
31 | Cc1nc(-c2ccc(NC(=O)c3ccc(Br)o3)cc2)cs1 | 68.5% | 67.5%
32 | O=C(CSc1nnc(-c2csc3c2CCCC3)o1)Nc1ccccc1 | 76.4% | 76.5%
33 | O=C(Nc1cccc(O)c1)c1noc2c1CCCCC2 | 66.2% | 61%
34 | Cc1nc2cc(NC(=O)Nc3nccs3)ccc2n1C | 63.5% | 60.8%
35 | C#Cc1ccc([C@@H]2C=C(C(=O)Nc3ccccc3)O[C@H](OCC)[C@H]2CCCO)cc1 | 90.8% | 91.5%
36 | O=C1c2cc(F)ccc2-n2c1nc1ccccc1c2=O | 32.5% | 25.7%
37 | Cn1c(=S)[nH]c2sc3c(c2c1=O)CCC(C(C)(C)C)C3 (centres undefined) | 86.4% | 78%
38 | O=C(NC(=S)Nc1ccccn1)c1ccccc1 | 77.8% | 76.8%
39 | O=C(Cc1ccsc1-c1ccccc1)NO | 73.4% | 72.3%
40 | CCCNC(=O)c1oc2ccc3c(c2c1C)C(=O)CC(C)(C)O3 | 66.1% | 68.4%
41 | Cc1ccc2nc(-c3ccc(NC(=O)COC(=O)c4cncc(Br)c4)cc3)sc2c1 | 60.7% | 60.1%
42 | CC(C)(C)c1ccc(/C=N/NC(=O)c2ccccn2)cc1 | 83.5% | 75%
43 | CC(=O)n1cc(N(C(=O)CCl)c2ccc([N+](=O)[O-])cc2)c2ccccc21 | 97.8% | 99.3%
44 | C=C(C)CSc1nnc2n(Cc3ccccc3)c(=O)c3c4c(sc3n12)CCC4 | 90.4% | 90%
45 | CCCn1c(C)cc(C(=O)COC(=O)c2ccc[nH]c2=O)c1C | 49% | 49.6%
46 | CC1CCc2c(sc(/N=C/c3ccco3)c2C(N)=O)C1 (centres undefined) | 54.1% | 56.5%
47 | O=Nc1c2cc(-c3ccccc3)[nH]nc-2c2ccccc12 | 78.8% | 78.7%
48 | Cc1cc(C)cc(C(=O)O/N=C(\N)c2ccc(Br)cc2)c1 | 89.5% | 89.5%
49 | C#CCN(C[C@@H]1[C@@H](OC(=O)NCC2CCCCC2)[C@@H](OC(=O)NCC2CCCCC2)Cn2c(=O)ccc(=O)n21)S(=O)(=O)c1ccc(C)cc1 | 97.7% | 98.3%
50 | CCOC(=O)c1c(C)oc2c(F)c(F)c(F)c(F)c2c1=O | 99.2% | 99.2%
51 | COCCCNc1ccn2nc(-c3ccccc3)cc2n1 | 50.1% | 35.5%
52 | C#Cc1cc(N2CCN(C(=O)c3ccoc3)CC2)n2nc(-c3cccc(Cl)c3)cc2n1 | 98.4% | 97.3%

Row | Structure (SMILES) | activity [1] | activity [2]
53 | CCCc1c(C(=O)N/N=C/C=C/c2ccccc2)nnn1-c1nonc1N | 47.5% | 50.4%
54 | CSc1nc2ccc(NC(=O)c3ccccn3)cc2s1 | 83.2% | 80%
55 | O=C(Cn1ncc(Cl)c(Cl)c1=O)NCC1CCCCC1 | 98.9% | 99.1%
56 | Cc1cccn2c(=O)c3cc(C(=O)NCCc4ccccc4)c(=N)n(Cc4ccco4)c3nc12 | 19.5% | 5.95%
57 | Cc1ccc(C(=O)Nc2ccc3ccccc3n2)cc1 | 58.6% | 58.2%
58 | NC(Cc1ccc(C(F)(F)F)cc1)c1csc(NC(=O)Nc2ccccc2Cc2ccccc2)n1 (centres undefined) | 75% | 96.2%
59 | Cc1ccc2nc(NC(=S)NC(=O)c3cccs3)sc2c1 | 82.5% | 74.8%
60 | CCOc1ccc(-c2c(C#N)c(N)nc3c2c(=O)n(C)c(=O)n3C)cc1OC | -4.4% | -21.2%
61 | Cc1ccc(C(=O)N/N=C\c2cccc(OC(=O)c3cccc(F)c3)c2)cn1 | 37.2% | 36.8%
62 | O=C(/C=C\Nc1ccccn1)c1ccccc1 | 55.4% | 53.2%
63 | COc1cccc(C=NNc2nnc(NN=Cc3cccc(OC)c3OC)c3ccccc23)c1OC | 83.2% | 75%
64 | C(=C\c1nc2ccccc2[nH]1)/c1ccccc1 | 93.8% | 93.6%
65 | Cc1cc(C)cc(N2C(N)=NC(N)=NC2c2ccccc2F)c1 (centres undefined) | 51.1% | 72.4%
66 | COC(=O)Cn1c(=O)c(C(=O)CCl)c(N)n(Cc2ccccc2)c1=O | 93.6% | 94.7%
67 | O=C(NCCc1cccc(Cl)c1)c1ccc2c(c1)OCO2 | 47.7% | 39.4%
68 | Cc1cccc(-c2cc3nc(-c4ccccc4)cc(=O)n3[nH]2)c1 | 50% | 55.2%
69 | Cc1ccc(-c2csc(NC(=O)CSc3nnc4c(n3)[nH]c3ccccc34)n2)cc1 | 42.5% | 24.3%
70 | COc1ccc(NC(=O)c2cc(-c3ccncc3)nc3ccc(Br)cc23)cc1OC | 4.8% | 51.5%
71 | COC(=O)c1ccc2nc(NC(=O)C(C)(C)C)sc2c1 | 93.2% | 91.2%
72 | CCN1CCN(Cc2ccc(NC(=O)c3cc(NC(=O)c4cc5cccc(OC)c5o4)cc(OC)c3)cc2C(F)(F)F)CC1 | 59.2% | 79.5%
73 | Cc1cccc(Nc2nc(N)nc(CCl)n2)c1 | 97.7% | 96.8%
74 | NC(=O)c1ccccc1NC(=O)/C=C/c1ccccc1 | 67.8% | 70.7%
75 | O=C(NC(=S)N1CCc2ccccc21)c1ccccc1 | 65.3% | 72.6%
76 | O=C(Oc1c(CN2CCOCC2)cc(Cl)c2cccnc12)c1ccc(F)cc1 | 53.5% | 56.1%
77 | CCc1ccc(C(=O)Nc2nnn(CC)n2)cc1 | 73.6% | 75.5%
